Assay results: PubChem BioAssay (NCI)
This is part of a sample that, as a whole, favours compounds with a hit. Of some 83,000 tested, about 20% had one in any assay.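 For each line, cells grew in 96-well plates with the test compound present at a single concentration for 48 hours.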 Active and inactive are the calls of the source. How the source made its calls: active means growth percent below 10; inactive means the rest.

Experiments:
Assay in all cases: NCI-60 one-dose screen, 48 h (100 = growth as untreated, 0 = no growth, -100 = all killed)
Conditions in all cases: 10 µM
[1] = system: DU-145 prostate
[2] = system: K-562 leukemia
[3] = system: MALME-3M melanoma
[4] = system: MDA-MB-231 breast
[5] = system: RXF 393 renal
[6] = system: SF-268 CNS
[7] = system: SF-295 CNS
[8] = system: SF-539 CNS
[9] = system: UACC-257 melanoma
[10] = system: M14 melanoma
[11] = system: HCT-15 colon
[12] = system: HT29 colon
[13] = system: SNB-75 CNS
[14] = system: SNB-19 CNS
[15] = system: U251 CNS
[16] = system: PC-3 prostate
[17] = system: SK-MEL-5 melanoma
[18] = system: UACC-62 melanoma
[19] = system: LOX IMVI melanoma
[20] = system: SK-MEL-28 melanoma

Measured: growth

O=[N+]([O-])c1cccc(/C=N/NC(=S)NC23CC4CC(CC(C4)C2)C3)c1
inactive: [1] 83.9% | [2] 89.2% | [3] 60.1% | [4] 70.2% | [5] 75.9% | [6] 77.8% | [7] 73.3% | [8] 92.3% | [9] 76.4% | [10] 89% | [11] 96% | [12] 88.7% | [13] 17.9% | [14] 80.6% | [15] 68.1% | [16] 75.9% | [17] 85.7% | [18] 84.3% | [19] 76.4% | [20] 85.4%

Nc1nccc(OCCO)n1
inactive: [1] 104% | [2] 99.3% | [3] 108% | [4] 108% | [5] 117% | [6] 101% | [7] 97.5% | [8] 101% | [9] 97.6% | [10] 102% | [11] 98.4% | [12] 88.3% | [13] 89.5% | [14] 101% | [15] 107% | [16] 103% | [17] 99.2% | [18] 106% | [19] 97.5% | [20] 112%

O=C(NCCNC(=O)c1ccc(F)cc1)Nc1ccc(-n2cc(-c3ccncc3)c(-c3ccc(Cl)c(O)c3)n2)cc1
active: [1] 2.26% | [2] 6.23% | [3] 3.35% | [4] -29.1% | [5] 3.36% | [6] 5.76% | [7] -59.1% | [8] -37.7% | [10] -44.4% | [12] -45.3% | [15] -19.9% | [16] -5.9% | [17] -84.9% | [18] 7.05% | [19] -3.97%
inactive: [9] 24.1% | [11] 19.5% | [13] 18.7% | [14] 22.7% | [20] 18.4%

NC(CSC(c1ccccc1)(c1ccccc1)c1cccc2ccccc12)C(=O)O (stereo not given)
inactive: [1] 106% | [2] 103% | [3] 112% | [4] 96.1% | [5] 94.2% | [6] 85% | [7] 91.1% | [8] 94.5% | [9] 103% | [10] 108% | [11] 102% | [12] 113% | [13] 87.6% | [14] 84.9% | [15] 93% | [16] 84.3% | [17] 82.6% | [18] 90.4% | [19] 96.9% | [20] 93.7%

CNS(=O)(=O)Oc1ccc(-c2sc3cc(OS(=O)(=O)NC)ccc3c2C(=O)c2ccc(OCCN3CCCCC3)cc2)cc1
active: [2] 9.88%
inactive: [1] 98.2% | [3] 57.7% | [4] 79.1% | [5] 38.8% | [6] 87.9% | [7] 89.3% | [8] 65% | [9] 70% | [10] 65.7% | [11] 35.2% | [12] 31.1% | [13] 69.3% | [14] 82.7% | [15] 66.9% | [16] 42.4% | [17] 49.7% | [18] 74.7% | [19] 32.8% | [20] 79.2%

COc1cc(-c2nn(-c3cccc(NC(=O)CCN4CCN(c5ccccc5)CC4)c3)cc2-c2ccncc2)ccc1Cl
active: [4] 7.1% | [5] -0.267% | [12] 4.96% | [19] 6.98%
inactive: [1] 30.8% | [2] 11.3% | [3] 38% | [6] 30% | [7] 13.4% | [8] 30.2% | [9] 29.1% | [10] 10.8% | [11] 20.8% | [13] 36.8% | [14] 35.9% | [15] 17.2% | [16] 22% | [17] 22% | [18] 26.6% | [20] 28.9%

C(=N\Nc1ncnc2sc3c(c12)CCNC3)/c1cccc2ccccc12
inactive: [1] 100% | [3] 92.6% | [4] 66% | [5] 85% | [6] 97.5% | [7] 104% | [8] 85.8% | [9] 104% | [10] 95% | [11] 18.9% | [12] 16.8% | [13] 62.5% | [14] 79.1% | [15] 83% | [16] 76.9% | [17] 97.1% | [18] 101% | [19] 50.4% | [20] 103%
active: [2] 2.84%

CN(C)CCCSc1ccccc1NC1=C(Cl)C(=O)C(Nc2ccccc2SCCCN(C)C)=C(Cl)C1=O
inactive: [1] 87.4% | [4] 44.9% | [5] 45.8% | [6] 43.7% | [7] 101% | [8] 42.8% | [9] 85% | [10] 94.7% | [11] 72.1% | [12] 22.7% | [13] 105% | [14] 90.6% | [15] 23% | [16] 42.8% | [17] 91.1% | [18] 60.7% | [20] 104%
active: [2] -18.8% | [3] -28.8% | [19] -81.7%

Nc1ccn(Cc2nnc(CCC(=O)c3nc4ccccc4[nH]3)o2)c(=O)n1
inactive: [1] 98.4% | [2] 79.8% | [3] 90.9% | [4] 87.3% | [5] 98.5% | [6] 95.8% | [7] 79.8% | [8] 86.8% | [9] 101% | [10] 89.8% | [11] 89.2% | [12] 89.5% | [13] 67.5% | [14] 91% | [15] 85.6% | [16] 77% | [17] 68.9% | [18] 66.2% | [19] 53.9% | [20] 104%

CN(C)CCOc1ccc(-c2nc3sccn3c2-c2ccnc(S(C)(=O)=O)n2)cc1
inactive: [1] 112% | [2] 102% | [3] 112% | [4] 110% | [5] 113% | [6] 117% | [7] 103% | [8] 102% | [9] 101% | [10] 112% | [11] 101% | [12] 103% | [13] 88.5% | [14] 99.1% | [15] 95.1% | [16] 87.2% | [17] 101% | [18] 105% | [19] 97.5% | [20] 110%

CCc1ccc(-c2ccc(-n3nc(C)c4c(N)nc(Cc5ccccc5)nc43)cc2)cc1
active: [2] 7.44%
inactive: [1] 77% | [3] 106% | [4] 38.2% | [5] 75.7% | [6] 66.1% | [7] 70.8% | [8] 80.9% | [9] 71.9% | [10] 30.3% | [11] 60.6% | [12] 78.8% | [13] 65% | [14] 66.3% | [15] 68% | [16] 54.7% | [17] 95.5% | [18] 73.1% | [19] 51.1% | [20] 92.4%

CN(C)CCCOc1cccc(NC2=C(Cl)C(=O)C(Nc3cccc(OCCCN(C)C)c3)=C(Cl)C2=O)c1
inactive: [7] 64.3% | [13] 53.8%
active: [1] -97.7% | [2] -29.7% | [3] -74.8% | [4] -73.6% | [5] -88.8% | [6] -62.6% | [8] -77.7% | [9] -90.1% | [10] -75.6% | [11] -19.5% | [12] -67.4% | [14] -42.3% | [15] -78% | [16] 0.365% | [17] -96.5% | [18] -72.9% | [19] -82.6% | [20] -72.7%

NNC(=O)Oc1c(Cl)cc(Cl)cc1[N+](=O)[O-]
inactive: [1] 103% | [2] 102% | [3] 94.4% | [4] 113% | [5] 113% | [6] 102% | [7] 103% | [8] 105% | [9] 104% | [10] 101% | [11] 99.2% | [12] 100% | [13] 106% | [14] 106% | [15] 97.5% | [16] 107% | [17] 103% | [18] 104% | [19] 98% | [20] 108%
